# How the values were obtained:
# Test in all cases: DAPPL (digital affinity profiling via proximity ligation, sequencing); 10 mM Tris-HCl pH 7.5, 50 mM NaCl, 1 mM DTT, 4% glycerol, room temperature, 30 min; GST-TFs on glutathione beads, 16-mer random dsDNA library, 0.1% formaldehyde crosslink after washing; high values mean tight binding
# [1] = target: T1, FEV (Homo sapiens, UniProt Q99581 1-238); conditions: protein: recombinant; tags: N-terminal GST; dsDNA, one strand shown
# T1 sequence: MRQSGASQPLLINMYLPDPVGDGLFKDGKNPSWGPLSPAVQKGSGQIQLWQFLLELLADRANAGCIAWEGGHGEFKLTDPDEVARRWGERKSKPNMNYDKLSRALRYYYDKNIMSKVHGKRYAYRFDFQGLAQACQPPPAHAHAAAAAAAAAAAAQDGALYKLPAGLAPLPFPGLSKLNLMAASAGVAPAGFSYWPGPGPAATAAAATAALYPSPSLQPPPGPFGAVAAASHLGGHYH
# Summary of the method: (§1)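 Human transcription factors fused to GST were expressed in yeast, captured on glutathione beads, given DNA barcodes and pooled with a GST-only negative control. Pools were incubated with 200 nmole of a 16-mer random double-stranded DNA library in Tris/NaCl/DTT/glycerol buffer at room temperature for 30 min. They were then washed, crosslinked with 0.1% formaldehyde, proximity-ligated (BsaI/T4 ligase, 1 h, 37 °C), PCR-amplified and sequenced on an Illumina NextSeq500. Binding signal is each 6-mer's read frequency for a factor divided by its frequency for the GST control.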
# [2] = target: ETV5 (Homo sapiens, UniProt P41161 1-510); conditions: protein: recombinant; tags: N-terminal GST; dsDNA, one strand shown
# Summary of the method: as §1
# [3] = target: HSF1 (Homo sapiens, UniProt Q00613 1-529); conditions: protein: recombinant; tags: N-terminal GST; chain copies: 3; dsDNA, one strand shown
# Summary of the method: as §1
# [4] = target: T2, SPIC (Homo sapiens, UniProt Q8N5J4 1-248); conditions: protein: recombinant; tags: N-terminal GST; dsDNA, one strand shown
# T2 sequence: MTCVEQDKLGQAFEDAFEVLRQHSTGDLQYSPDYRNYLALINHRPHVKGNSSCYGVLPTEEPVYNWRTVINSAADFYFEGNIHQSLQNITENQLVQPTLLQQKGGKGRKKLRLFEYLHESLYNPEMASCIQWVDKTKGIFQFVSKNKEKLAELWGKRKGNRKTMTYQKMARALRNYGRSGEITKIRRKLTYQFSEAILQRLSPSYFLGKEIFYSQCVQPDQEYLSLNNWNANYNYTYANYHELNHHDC
# Summary of the method: as §1
# [5] = target: ELF4 (Homo sapiens, UniProt Q99607 1-663); conditions: protein: recombinant; tags: N-terminal GST; dsDNA, one strand shown
# Summary of the method: as §1
# [6] = target: T3, ELK4 (Homo sapiens, UniProt P28324-2 1-405); conditions: protein: recombinant; tags: N-terminal GST; dsDNA, one strand shown
# T3 sequence: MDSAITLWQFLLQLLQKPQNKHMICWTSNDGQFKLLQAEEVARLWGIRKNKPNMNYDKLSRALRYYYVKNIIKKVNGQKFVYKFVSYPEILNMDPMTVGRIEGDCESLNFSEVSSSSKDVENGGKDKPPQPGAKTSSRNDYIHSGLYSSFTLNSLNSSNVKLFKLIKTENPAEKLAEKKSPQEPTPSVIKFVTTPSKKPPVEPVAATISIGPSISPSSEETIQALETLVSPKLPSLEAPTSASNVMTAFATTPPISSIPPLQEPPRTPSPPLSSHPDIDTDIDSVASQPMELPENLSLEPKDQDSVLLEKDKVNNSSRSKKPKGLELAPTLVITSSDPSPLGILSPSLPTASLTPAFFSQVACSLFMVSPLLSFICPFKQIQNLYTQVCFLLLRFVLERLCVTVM
# Summary of the method: as §1
# [7] = target: T4, ETV2 (Homo sapiens, UniProt O00321 1-342); conditions: protein: recombinant; tags: N-terminal GST; dsDNA, one strand shown
# T4 sequence: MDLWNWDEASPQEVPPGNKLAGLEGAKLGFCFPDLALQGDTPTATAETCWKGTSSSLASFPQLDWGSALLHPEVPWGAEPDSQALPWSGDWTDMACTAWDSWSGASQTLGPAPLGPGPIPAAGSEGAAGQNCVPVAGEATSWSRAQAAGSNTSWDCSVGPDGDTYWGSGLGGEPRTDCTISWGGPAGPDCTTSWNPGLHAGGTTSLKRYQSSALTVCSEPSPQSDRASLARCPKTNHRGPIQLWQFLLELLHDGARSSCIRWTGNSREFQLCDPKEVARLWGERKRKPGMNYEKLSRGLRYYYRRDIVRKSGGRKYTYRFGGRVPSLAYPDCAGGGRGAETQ
# Summary of the method: as §1
# [8] = target: T5, ELF3 (Homo sapiens, UniProt P78545 1-371); conditions: protein: recombinant; tags: N-terminal GST; dsDNA, one strand shown
# T5 sequence: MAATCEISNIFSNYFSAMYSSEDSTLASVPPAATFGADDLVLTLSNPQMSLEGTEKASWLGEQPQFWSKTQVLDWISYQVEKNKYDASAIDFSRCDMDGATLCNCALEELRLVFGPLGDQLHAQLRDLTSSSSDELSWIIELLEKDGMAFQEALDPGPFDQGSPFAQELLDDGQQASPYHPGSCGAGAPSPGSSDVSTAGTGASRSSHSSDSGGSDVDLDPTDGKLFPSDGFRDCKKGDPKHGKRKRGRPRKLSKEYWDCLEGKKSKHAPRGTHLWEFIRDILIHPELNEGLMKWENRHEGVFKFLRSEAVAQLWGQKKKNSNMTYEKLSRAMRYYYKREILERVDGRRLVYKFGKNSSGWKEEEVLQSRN
# Summary of the method: as §1
# [9] = target: CRX (Homo sapiens, UniProt O43186 1-299); conditions: protein: recombinant; tags: N-terminal GST; dsDNA, one strand shown
# Summary of the method: as §1
# [10] = target: ETV1 (Homo sapiens, UniProt P50549 1-477); conditions: protein: recombinant; tags: N-terminal GST; dsDNA, one strand shown
# Summary of the method: as §1
# [11] = target: T6, ERF (Homo sapiens, UniProt P50548 1-548); conditions: protein: recombinant; tags: N-terminal GST; dsDNA, one strand shown
# T6 sequence: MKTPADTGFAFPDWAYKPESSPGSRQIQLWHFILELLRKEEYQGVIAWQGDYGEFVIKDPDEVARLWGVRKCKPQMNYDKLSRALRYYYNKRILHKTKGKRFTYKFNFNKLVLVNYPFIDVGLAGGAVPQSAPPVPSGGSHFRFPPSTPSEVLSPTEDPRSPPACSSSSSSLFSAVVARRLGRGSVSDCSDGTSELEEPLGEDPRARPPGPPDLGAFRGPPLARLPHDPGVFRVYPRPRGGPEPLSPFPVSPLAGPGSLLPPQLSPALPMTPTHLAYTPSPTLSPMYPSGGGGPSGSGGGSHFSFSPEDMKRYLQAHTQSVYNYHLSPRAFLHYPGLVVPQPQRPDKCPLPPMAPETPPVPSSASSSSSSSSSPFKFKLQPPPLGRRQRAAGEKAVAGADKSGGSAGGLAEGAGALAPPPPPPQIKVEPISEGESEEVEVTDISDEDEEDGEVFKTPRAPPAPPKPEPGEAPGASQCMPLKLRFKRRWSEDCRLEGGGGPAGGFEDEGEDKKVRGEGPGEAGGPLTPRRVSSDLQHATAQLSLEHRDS
# Summary of the method: as §1
# [12] = target: T7, ETV3L (Homo sapiens, UniProt Q6ZN32 1-361); conditions: protein: recombinant; tags: N-terminal GST; dsDNA, one strand shown
# T7 sequence: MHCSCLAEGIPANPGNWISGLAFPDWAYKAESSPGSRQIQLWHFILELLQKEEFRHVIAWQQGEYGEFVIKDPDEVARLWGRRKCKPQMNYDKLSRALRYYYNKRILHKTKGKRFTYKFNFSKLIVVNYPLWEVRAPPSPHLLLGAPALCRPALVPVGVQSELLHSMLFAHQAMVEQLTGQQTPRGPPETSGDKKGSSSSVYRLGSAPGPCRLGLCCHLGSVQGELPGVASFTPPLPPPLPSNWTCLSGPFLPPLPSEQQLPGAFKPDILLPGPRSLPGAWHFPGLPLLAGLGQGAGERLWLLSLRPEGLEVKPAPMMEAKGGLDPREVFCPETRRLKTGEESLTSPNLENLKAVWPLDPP
# Summary of the method: as §1
# [13] = target: T8, ETS2 (Homo sapiens, UniProt P15036 1-469); conditions: protein: recombinant; tags: N-terminal GST; dsDNA, one strand shown
# T8 sequence: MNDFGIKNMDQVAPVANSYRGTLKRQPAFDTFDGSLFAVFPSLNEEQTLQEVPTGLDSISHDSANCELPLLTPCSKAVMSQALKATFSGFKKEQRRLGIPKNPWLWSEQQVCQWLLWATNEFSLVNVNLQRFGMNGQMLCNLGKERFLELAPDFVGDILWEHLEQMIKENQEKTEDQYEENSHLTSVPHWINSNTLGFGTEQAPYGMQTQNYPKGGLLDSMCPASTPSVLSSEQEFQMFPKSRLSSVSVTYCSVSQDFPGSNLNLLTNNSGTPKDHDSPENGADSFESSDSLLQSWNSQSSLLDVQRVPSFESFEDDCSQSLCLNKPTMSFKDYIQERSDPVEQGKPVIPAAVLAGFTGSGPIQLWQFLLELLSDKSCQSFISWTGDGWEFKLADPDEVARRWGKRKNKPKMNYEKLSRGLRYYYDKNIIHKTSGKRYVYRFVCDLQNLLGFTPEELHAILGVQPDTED
# Summary of the method: as §1
# [14] = target: T9, SPDEF (Homo sapiens, UniProt O95238 1-335); conditions: protein: recombinant; tags: N-terminal GST; dsDNA, one strand shown
# T9 sequence: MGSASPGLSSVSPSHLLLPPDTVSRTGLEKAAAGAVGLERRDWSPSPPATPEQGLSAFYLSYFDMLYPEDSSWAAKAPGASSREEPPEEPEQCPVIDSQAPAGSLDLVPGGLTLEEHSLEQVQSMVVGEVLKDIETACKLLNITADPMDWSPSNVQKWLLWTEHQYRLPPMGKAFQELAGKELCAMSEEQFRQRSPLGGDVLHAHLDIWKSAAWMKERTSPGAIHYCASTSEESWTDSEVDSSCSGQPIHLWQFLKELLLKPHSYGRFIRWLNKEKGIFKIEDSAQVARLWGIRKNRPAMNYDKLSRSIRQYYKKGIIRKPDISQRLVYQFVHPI
# Summary of the method: as §1
# [15] = target: T10, ETV7 (Homo sapiens, UniProt Q9Y603 1-341); conditions: protein: recombinant; tags: N-terminal GST; dsDNA, one strand shown
# T10 sequence: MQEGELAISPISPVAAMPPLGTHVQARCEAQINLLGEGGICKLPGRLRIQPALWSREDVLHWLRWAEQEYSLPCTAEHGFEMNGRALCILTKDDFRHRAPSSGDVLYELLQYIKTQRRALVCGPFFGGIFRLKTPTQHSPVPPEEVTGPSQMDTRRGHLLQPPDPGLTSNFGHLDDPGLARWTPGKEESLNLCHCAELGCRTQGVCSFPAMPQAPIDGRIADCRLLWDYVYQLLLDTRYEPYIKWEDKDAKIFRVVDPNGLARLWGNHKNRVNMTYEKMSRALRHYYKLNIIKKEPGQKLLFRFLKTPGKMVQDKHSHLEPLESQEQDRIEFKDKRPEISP
# Summary of the method: as §1
# [16] = target: T11, ELF5 (Homo sapiens, UniProt Q9UKW6-2 1-255); conditions: protein: recombinant; tags: N-terminal GST; dsDNA, one strand shown
# T11 sequence: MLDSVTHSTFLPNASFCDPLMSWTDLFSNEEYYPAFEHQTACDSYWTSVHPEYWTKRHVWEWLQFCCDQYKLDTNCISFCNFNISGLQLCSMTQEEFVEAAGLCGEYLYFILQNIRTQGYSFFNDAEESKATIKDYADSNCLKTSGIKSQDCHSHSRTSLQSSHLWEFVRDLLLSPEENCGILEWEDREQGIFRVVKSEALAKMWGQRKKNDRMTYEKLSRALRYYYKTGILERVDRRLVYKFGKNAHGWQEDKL
# Summary of the method: as §1
# [17] = target: T12, ETV3 (Homo sapiens, UniProt P41162-2 1-143); conditions: protein: recombinant; tags: N-terminal GST; dsDNA, one strand shown
# T12 sequence: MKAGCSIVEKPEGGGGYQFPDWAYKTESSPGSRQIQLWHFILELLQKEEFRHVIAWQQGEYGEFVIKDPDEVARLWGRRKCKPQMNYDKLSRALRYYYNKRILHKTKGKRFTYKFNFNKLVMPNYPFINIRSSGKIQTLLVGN
# Summary of the method: as §1
# [18] = target: ETV6 (Homo sapiens, UniProt P41212 1-452); conditions: protein: recombinant; tags: N-terminal GST; dsDNA, one strand shown
# Summary of the method: as §1
# Chain of ELF4 (Q99607 whole entry): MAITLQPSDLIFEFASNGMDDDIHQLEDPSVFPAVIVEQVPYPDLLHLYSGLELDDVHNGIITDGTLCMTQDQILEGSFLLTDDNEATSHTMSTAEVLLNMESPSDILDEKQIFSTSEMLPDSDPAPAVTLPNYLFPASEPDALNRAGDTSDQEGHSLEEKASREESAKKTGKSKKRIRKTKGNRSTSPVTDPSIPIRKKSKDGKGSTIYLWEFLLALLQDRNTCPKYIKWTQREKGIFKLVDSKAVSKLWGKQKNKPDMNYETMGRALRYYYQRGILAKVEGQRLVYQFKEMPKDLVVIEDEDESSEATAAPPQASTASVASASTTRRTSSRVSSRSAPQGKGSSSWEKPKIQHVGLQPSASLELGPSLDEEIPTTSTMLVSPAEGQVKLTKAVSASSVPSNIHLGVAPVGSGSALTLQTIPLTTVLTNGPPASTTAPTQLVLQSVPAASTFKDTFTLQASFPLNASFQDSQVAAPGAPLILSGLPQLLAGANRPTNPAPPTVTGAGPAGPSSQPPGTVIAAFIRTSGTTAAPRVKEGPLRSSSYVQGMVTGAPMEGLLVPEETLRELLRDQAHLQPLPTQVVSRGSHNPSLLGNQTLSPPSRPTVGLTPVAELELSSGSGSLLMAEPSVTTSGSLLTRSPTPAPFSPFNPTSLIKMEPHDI
# Chain of ETV5 (P41161 whole entry): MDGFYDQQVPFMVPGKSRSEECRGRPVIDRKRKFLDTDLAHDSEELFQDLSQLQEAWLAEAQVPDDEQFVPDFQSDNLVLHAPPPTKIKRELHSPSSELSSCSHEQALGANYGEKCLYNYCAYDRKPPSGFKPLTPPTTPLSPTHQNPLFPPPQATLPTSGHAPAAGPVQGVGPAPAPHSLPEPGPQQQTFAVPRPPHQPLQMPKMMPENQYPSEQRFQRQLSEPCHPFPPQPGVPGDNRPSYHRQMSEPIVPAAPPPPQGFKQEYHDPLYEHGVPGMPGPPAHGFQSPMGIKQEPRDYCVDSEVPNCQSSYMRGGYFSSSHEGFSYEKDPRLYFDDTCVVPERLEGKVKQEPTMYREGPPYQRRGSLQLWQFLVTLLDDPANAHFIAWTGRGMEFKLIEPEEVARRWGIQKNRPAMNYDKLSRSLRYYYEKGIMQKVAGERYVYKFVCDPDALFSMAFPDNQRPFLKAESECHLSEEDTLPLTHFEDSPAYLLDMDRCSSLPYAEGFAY
# Chain of HSF1 (Q00613 whole entry): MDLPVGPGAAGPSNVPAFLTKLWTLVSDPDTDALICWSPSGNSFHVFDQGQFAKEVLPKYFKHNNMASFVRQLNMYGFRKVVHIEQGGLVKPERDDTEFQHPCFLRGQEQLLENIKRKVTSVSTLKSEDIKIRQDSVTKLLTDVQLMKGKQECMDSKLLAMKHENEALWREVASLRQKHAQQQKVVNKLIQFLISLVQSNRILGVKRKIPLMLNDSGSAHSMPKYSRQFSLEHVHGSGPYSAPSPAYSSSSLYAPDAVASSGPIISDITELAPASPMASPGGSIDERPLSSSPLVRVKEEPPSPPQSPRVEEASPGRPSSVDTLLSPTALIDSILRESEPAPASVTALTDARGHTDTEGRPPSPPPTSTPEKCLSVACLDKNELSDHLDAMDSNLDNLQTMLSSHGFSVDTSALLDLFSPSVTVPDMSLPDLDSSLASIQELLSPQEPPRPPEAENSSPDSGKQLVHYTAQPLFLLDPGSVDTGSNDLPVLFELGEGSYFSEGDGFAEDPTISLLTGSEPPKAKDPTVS
# Chain of ETV6 (P41212 whole entry): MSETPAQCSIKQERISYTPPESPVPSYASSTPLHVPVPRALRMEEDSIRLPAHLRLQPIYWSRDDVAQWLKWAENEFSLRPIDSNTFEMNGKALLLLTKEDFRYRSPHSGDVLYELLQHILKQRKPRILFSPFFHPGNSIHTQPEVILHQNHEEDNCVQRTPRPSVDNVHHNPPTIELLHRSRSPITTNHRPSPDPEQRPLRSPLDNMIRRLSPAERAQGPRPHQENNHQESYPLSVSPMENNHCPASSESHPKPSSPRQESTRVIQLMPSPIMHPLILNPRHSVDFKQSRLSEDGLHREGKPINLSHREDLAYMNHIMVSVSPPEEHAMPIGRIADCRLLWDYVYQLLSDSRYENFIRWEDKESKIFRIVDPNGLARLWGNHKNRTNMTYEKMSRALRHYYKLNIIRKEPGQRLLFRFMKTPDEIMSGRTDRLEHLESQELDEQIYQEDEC
# Chain of ETV1 (P50549 whole entry): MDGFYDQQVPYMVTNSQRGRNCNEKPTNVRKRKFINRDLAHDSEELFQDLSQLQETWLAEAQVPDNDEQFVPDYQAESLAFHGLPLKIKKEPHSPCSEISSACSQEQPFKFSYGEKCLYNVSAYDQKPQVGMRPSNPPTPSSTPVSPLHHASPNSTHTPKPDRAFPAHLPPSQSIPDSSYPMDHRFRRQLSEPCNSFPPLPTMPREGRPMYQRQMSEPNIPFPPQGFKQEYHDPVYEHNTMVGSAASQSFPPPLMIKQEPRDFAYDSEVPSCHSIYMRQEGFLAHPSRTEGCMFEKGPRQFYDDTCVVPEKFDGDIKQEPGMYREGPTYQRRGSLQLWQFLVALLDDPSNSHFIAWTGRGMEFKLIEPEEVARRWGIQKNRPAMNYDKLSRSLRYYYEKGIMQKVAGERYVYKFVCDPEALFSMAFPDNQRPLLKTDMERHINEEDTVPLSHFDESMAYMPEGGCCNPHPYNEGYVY
# Chain of CRX (O43186 whole entry): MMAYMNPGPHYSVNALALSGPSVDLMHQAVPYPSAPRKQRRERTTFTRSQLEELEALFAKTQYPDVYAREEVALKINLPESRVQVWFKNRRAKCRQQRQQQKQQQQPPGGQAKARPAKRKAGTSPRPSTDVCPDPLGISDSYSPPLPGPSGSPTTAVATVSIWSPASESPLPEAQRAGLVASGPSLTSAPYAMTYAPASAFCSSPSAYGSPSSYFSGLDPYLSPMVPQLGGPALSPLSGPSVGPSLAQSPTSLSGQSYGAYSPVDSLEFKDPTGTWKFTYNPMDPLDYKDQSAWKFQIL
sequence,measurement,setting,value
TTATAT,binding signal,[1],"1.33 fold enrichment (6-mer frequency, TF over GST control)"
same,binding signal,[2],"1.26 fold enrichment (6-mer frequency, TF over GST control)"
same,binding signal,[3],"1.76 fold enrichment (6-mer frequency, TF over GST control)"
same,binding signal,[4],"1.44 fold enrichment (6-mer frequency, TF over GST control)"
same,binding signal,[5],"1.34 fold enrichment (6-mer frequency, TF over GST control)"
same,binding signal,[6],"1.45 fold enrichment (6-mer frequency, TF over GST control)"
same,binding signal,[7],"1.46 fold enrichment (6-mer frequency, TF over GST control)"
same,binding signal,[8],"1.44 fold enrichment (6-mer frequency, TF over GST control)"
same,binding signal,[9],"2.47 fold enrichment (6-mer frequency, TF over GST control)"
same,binding signal,[10],"1.34 fold enrichment (6-mer frequency, TF over GST control)"
same,binding signal,[11],"1.23 fold enrichment (6-mer frequency, TF over GST control)"
same,binding signal,[12],"1.37 fold enrichment (6-mer frequency, TF over GST control)"
same,binding signal,[13],"1.39 fold enrichment (6-mer frequency, TF over GST control)"
same,binding signal,[14],"1.4 fold enrichment (6-mer frequency, TF over GST control)"
same,binding signal,[15],"1.38 fold enrichment (6-mer frequency, TF over GST control)"
same,binding signal,[16],"1.28 fold enrichment (6-mer frequency, TF over GST control)"
same,binding signal,[17],"1.44 fold enrichment (6-mer frequency, TF over GST control)"
same,binding signal,[18],"1.36 fold enrichment (6-mer frequency, TF over GST control)"
